Assay results reported in PubChem BioAssay AID720700 (The Scripps Research Institute Molecular Screening Center, 2013).
Among all 370,000 compounds or so, about 3,100 (0.84%) were called active. Rule as the data show it: active = inhibition above about 9.5%; inactive = the rest. What follows is part of a selection rich in actives, with near analogues and random picks from the rest.

The compounds below were run against 1-phosphatidylinositol 4,5-bisphosphate phosphodiesterase gamma-1 (Homo sapiens) (UniProt P19174) (assay: blockers of human PLCG1 activity – biochemical, fluorescence, purified enzyme, primary screen (AID 720700)). Details: purified PLC-gamma1, fluorogenic substrate, at 12.2 µM, active compounds read high.
1-phosphatidylinositol 4,5-bisphosphate phosphodiesterase gamma-1 (Homo sapiens), sequence (P19174 whole entry, looked up): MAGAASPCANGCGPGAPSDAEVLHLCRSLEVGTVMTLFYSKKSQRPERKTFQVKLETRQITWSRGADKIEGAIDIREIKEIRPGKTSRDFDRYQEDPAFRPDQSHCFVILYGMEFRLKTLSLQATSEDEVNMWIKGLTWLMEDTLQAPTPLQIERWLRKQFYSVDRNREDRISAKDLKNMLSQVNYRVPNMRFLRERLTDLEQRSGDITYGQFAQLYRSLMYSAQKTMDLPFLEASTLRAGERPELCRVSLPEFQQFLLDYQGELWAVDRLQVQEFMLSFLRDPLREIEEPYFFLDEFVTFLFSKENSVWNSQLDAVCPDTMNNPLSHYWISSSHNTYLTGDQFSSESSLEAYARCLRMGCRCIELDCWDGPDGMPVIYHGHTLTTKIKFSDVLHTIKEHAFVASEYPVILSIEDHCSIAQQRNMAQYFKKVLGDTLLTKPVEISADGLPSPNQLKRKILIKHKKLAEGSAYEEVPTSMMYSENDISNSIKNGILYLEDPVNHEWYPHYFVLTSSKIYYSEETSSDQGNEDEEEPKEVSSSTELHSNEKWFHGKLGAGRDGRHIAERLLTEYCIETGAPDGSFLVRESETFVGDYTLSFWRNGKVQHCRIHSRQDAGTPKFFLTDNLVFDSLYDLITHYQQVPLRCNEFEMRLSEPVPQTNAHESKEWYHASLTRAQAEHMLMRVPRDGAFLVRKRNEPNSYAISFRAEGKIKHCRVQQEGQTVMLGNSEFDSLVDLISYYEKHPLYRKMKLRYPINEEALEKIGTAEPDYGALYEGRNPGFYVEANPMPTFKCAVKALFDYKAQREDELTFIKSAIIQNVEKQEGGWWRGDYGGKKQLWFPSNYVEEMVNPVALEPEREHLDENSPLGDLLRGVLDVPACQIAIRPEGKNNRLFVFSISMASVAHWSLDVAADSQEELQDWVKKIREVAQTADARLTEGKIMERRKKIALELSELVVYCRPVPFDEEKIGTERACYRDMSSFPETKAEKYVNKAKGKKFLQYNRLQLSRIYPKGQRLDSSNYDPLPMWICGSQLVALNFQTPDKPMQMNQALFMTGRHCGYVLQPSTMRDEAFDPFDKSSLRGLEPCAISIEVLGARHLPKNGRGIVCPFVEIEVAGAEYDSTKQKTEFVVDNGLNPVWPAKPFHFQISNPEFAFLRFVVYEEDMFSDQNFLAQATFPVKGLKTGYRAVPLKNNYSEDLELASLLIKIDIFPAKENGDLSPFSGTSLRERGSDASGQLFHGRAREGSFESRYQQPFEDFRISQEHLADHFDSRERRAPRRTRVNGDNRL

SMILES	inhibition
CCN(C(=O)[C@@H](C1CC1)[C@@H](O)c1ccc2ccccc2c1)c1ccccc1	1.27% (inactive)
Cc1cccc(N2C(=O)N3[C@H](c4ccc(F)cc4)[C@@H]4C(=O)N(C5CCCCC5)C(=O)[C@@H]4[C@]3(Cc3ccccc3)C2=O)c1	2.62% (inactive)
COc1cc(NC(=O)C2CCCN(S(=O)(=O)c3ccc(C(C)(C)C)cc3)C2)cc(OC)c1 (stereo unspecified)	0.39% (inactive)
COc1ccc(NC(=O)c2ccc(OC)cc2)cc1	11% (active)
COc1cccc(C(=O)CC(=O)C(=O)Nc2ccc([N+](=O)[O-])cc2C)c1	-0.82% (inactive)
CC12c3ccccc3C(c3ccccc31)C1C(=O)N(Cc3cccnc3)C(=O)C12 (stereo unspecified)	1.04% (inactive)
O=C(Cn1cc(/C=N/NC(=O)c2cccc(C(F)(F)F)c2)c2ccccc21)Nc1ccc(F)cc1	-0.8% (inactive)
O=C(NCC1COc2ccccc2O1)c1ccc(NC(=O)c2cc(F)ccc2F)cc1 (stereo unspecified)	-4.17% (inactive)
O=C(Nc1ccccc1)N1CCN(Cc2nc3ccccc3c(=O)[nH]2)CC1	-0.51% (inactive)
CCn1c(SCC(=O)Nc2ccc(Br)cc2)nc2sc3c(c2c1=O)CCN(C)C3	-70.8% (inactive)
CC(c1c[nH]c2ccccc12)c1c(-c2ccccc2)n(C)c2ccccc12 (stereo unspecified)	-4.35% (inactive)
COCCCNC(=O)C1CC(=O)N(CCc2ccccc2)C1 (stereo unspecified)	7.12% (inactive)
O=C(CCl)NC1CCCCN(Cc2cccc(C(F)(F)F)c2)C1=O (stereo unspecified)	-1.65% (inactive)
C[C@H]1[C@H](NC(=O)c2cccc(N(C)C)c2)CC[C@@]23CCCN2C(=O)CCC[C@@H]13	-87.5% (inactive)
O=C(C1CCCN1S(=O)(=O)c1ccccc1)N1CCc2ccccc2C1 (stereo unspecified)	-1.86% (inactive)
CC1CCN(c2ccc(C(=O)O)cc2NS(=O)(=O)c2ccc(Br)s2)CC1	2.88% (inactive)
CCOC(=O)c1csc(NC(=O)C2CCCN(S(=O)(=O)c3ccc(Cl)s3)C2)n1 (stereo unspecified)	6.52% (inactive)
COc1ccc(C2(c3ccc(OC)cc3)NC(=O)N(CC(=O)Nc3cc(C)on3)C2=O)cc1	0.49% (inactive)
COc1ccc(N2CCN(CCNS(=O)(=O)c3ccc(C(C)(C)C)cc3)CC2)cc1	-1.02% (inactive)
Nn1cnnc1N/N=C/c1cc([N+](=O)[O-])c(Cl)cc1Cl	13.2% (active)
CNC(=O)n1ccc(C(=O)N2CCCCC2)n1	9.53% (active)
O=C(CSc1nnc(-c2ccncc2)n1C1CCCCC1)Nc1ccccc1	10.2% (active)
CCN(CC)CCCNC(=O)c1ccc2c(=O)n(Cc3ccc4c(c3)OCO4)c(=S)[nH]c2c1	-2.49% (inactive)
O=C(NCc1cccnc1)c1cc(C2CCCCN2C(=O)CCc2ccccc2)on1 (stereo unspecified)	12.8% (active)

SMILES	inhibition
COc1ccc(N2CC(C(=O)NCCS(=O)(=O)N3CCN(c4ccccc4)CC3)CC2=O)cc1 (stereo unspecified)	4.62% (inactive)
COc1cc(/C=C/C(=O)n2cnc3ccccc32)cc(OC)c1OC	-0.84% (inactive)
C[C@H](C(=O)N(C)c1ccccc1)[C@@H](O)c1ccc2ccccc2c1	16.5% (active)
COc1ccc(CCNC2=CC(=O)CC(C)(C)C2)cc1	1.19% (inactive)
CN(C)/C=C(/C(=O)c1ccccc1Cl)S(C)(=O)=O	-0.96% (inactive)
CC(=O)N1CCCN(C2=Nc3ccccc3Sc3ccccc32)CC1	0.02% (inactive)
CCN(CC)Cc1csc2ccc(Br)cc12	9.63% (active)
COc1ccc(-n2c(SCC(=O)Nc3ccccc3-c3ccccc3)nnc2-c2cccnc2)cc1	-0.54% (inactive)
CC(=O)C1(C(=O)Nc2nccs2)CC(c2ccccc2C(F)(F)F)=NO1 (stereo unspecified)	-4.24% (inactive)
COC(=O)c1cc(S(=O)(=O)N2CCN(C(=O)C3CCCO3)CC2)cn1C (stereo unspecified)	0.5% (inactive)
O=c1ccc2c(-c3ccccc3S(=O)(=O)O)c3ccc(O)c(O)c3oc-2c1O	25.2% (active)
COC(=O)c1cccc(Cn2ccc3ccc(-c4ccc5ccn(C(=O)C6CCCCC6)c5c4)cc32)c1	-51.3% (inactive)
C=CCNC(=O)C12CC3CC(C1)CC(C(=O)NCC=C)(C3)C2	-0.37% (inactive)
COc1ccc(C2Nc3ccccc3C(=O)N2Cc2cccs2)cc1COc1c(C)cccc1C (stereo unspecified)	-106% (inactive)
N#Cc1c(NC(=O)c2ccc(N3CCOCC3)c([N+](=O)[O-])c2)sc2c1CCCC2	3.4% (inactive)
CS(=O)(=O)c1ccc(Cl)c(NC(=O)COC(=O)c2cccc(S(=O)(=O)N3CCCC3)c2)c1	1.69% (inactive)
O=c1c2ccccc2nnn1CSc1nnnn1-c1ccccc1	2.24% (inactive)
COc1ccc(S[C@]2(C(=O)N(C)C)CC(=O)N(c3ccc(OC)cc3)[C@@H]2c2ccc(OC)cc2)cc1	3.67% (inactive)
COc1ccc(CCNC(=O)COC(=O)Cc2ccccc2F)cc1	10.7% (active)
CC(=O)C1=C(O)C(=O)N(c2ccc(Br)cc2)C1c1ccc([N+](=O)[O-])cc1 (stereo unspecified)	2.17% (inactive)
CC(C)CNc1cccc2c1S(=O)(=O)N(Cc1cn(Cc3ccc(Cl)cc3)nn1)Cc1ccccc1O2	-48.8% (inactive)
C=CCn1c(SCC(N)=O)nnc1-c1ccccc1OC	1.51% (inactive)
CS(=O)(=O)N(Cc1ccc(Cl)cc1)c1ccc(C(=O)NCCSCc2ccco2)cc1	9.72% (active)
CC(C)Cn1cnc2c1c(=O)n(CC(=O)NN)c(=O)n2Cc1ccccc1	-18.6% (inactive)

SMILES	inhibition
O=C(c1cccc(N2CCCC2=O)c1)N1CCOCC1	-4.42% (inactive)
O=c1c2ccccc2c(-c2ccccc2)nn1Cc1ccccc1	12.3% (active)
COC(=O)C[C@@H]1CC[C@H]2[C@@H](COc3ccc(NS(=O)(=O)CC(F)(F)F)cc3C(=O)N2C)O1	0.55% (inactive)
Cc1ccc(-n2c(COc3ccccc3)nnc2SCC(=O)Nc2ccc3c(c2)OCCO3)cc1	2.55% (inactive)
COc1ccc(NC(=O)CN2C(=O)C(c3ccccc3)=NC23CCCCCC3)cc1OC	1.88% (inactive)
Cc1ccccc1CN1CCCCC(NC(=O)c2cccc(C#N)c2)C1=O (stereo unspecified)	-2.09% (inactive)
O=C(C(=O)N1CCN(c2ccccc2)CC1)c1ccc2c(c1)OCO2	-0.77% (inactive)
O=C(NC1CCCCN(Cc2cccc(C(F)(F)F)c2)C1=O)c1ccccc1I (stereo unspecified)	-1.03% (inactive)
COc1ccc(NC(=O)COC(=O)CNC(=O)C2CCCCC2)cc1	0.1% (inactive)
CC(=O)Cn1cnc2c(cnn2-c2ccccc2)c1=O	0.74% (inactive)
O=C(C1CCN(S(=O)(=O)c2ccccc2)CC1)N1CCN(C2CCCCC2)CC1	-0.77% (inactive)
N[C@@H](Cc1ccccc1)C(=O)N1CCC[C@@H]1C(=O)N1CCC2CCN(S(=O)(=O)c3ccccc3)CC21 (stereo partly specified)	1.45% (inactive)
CCOC(=O)N1CCN(C(=O)C[C@H]2C[C@@]3(C(=O)OC)C(=C[C@H](C(C)(C)C)O[C@@H]3C)N(Cc3ccc(Cl)cc3Cl)C2=O)CC1	-0.28% (inactive)
C=C(C)C#CC(Cc1ccccc1)NCC1CC1 (stereo unspecified)	0.45% (inactive)
O=C(Nc1cc(F)cc(F)c1)OC1CCC12CCC(c1ccccc1)CC2 (stereo unspecified)	0% (inactive)
CCc1ccc(-c2nc(SCC(=O)NC3CCCC3)n[nH]2)cc1	9.58% (active)
COc1ccc(NS(=O)(=O)c2ccc(C)c(C(=O)NCC(c3cccs3)N3CCOCC3)c2)cc1 (stereo unspecified)	-3.99% (inactive)
CCC(=O)c1c(CC)c2n3c1=CC[C@H]3CC(Br)C=2 (stereo partly specified)	-6.13% (inactive)
CN(C)S(=O)(=O)c1cccc(NC(=O)COC(=O)C2(c3ccccc3F)CCCC2)c1	11.9% (active)
COP(=O)(O)CNC(=O)OCc1ccccc1	2.2% (inactive)
COc1cccc(CNC(=O)CNS(=O)(=O)c2ccc3nc(C)sc3c2)c1OC	2.68% (inactive)
COc1ccc(-c2cc(-c3nnc(SCc4ccc([N+](=O)[O-])cc4)n3N)[nH]n2)cc1	-0.19% (inactive)
O=C(c1ccncc1)N1CC[C@H]2[C@H](CCCN2Cc2ccc(F)cc2)C1	2.52% (inactive)
